Laboratory results: PubChem BioAssay AID1117319 (Southern Research Institute, 2015)
Values joined by “and” are separate entries in the source; they are usually repeats but may differ in a detail not shown here. Equal entries are not always repeated. Out of some 260,000 compounds screened, about 1,500 (0.58%) were called active. Another 5% or so got no clear call; they are omitted.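 The calls were made as follows: active = inhibition above a set limit at one or more doses, reproduced on every date tested; inconclusive = results disagree between test dates, or hit never tested in dose response; inactive = the rest.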 Not all results are given here. Results with a measured potency or affinity are listed apart.

Target: Virion infectivity factor (Human immunodeficiency virus type 1 group M subtype B (isolate BH10)) + Virion infectivity factor (Human immunodeficiency virus type 1 group M subtype B (isolate BRU/LAI)) + Virion infectivity factor (Human immunodeficiency virus type 1 group M subtype B (isolate PCV12)) + Virion infectivity factor (Human immunodeficiency virus type 1 group M subtype B (isolate HXB2)) + DNA dC->dU-editing enzyme APOBEC-3G (Homo sapiens) (UniProt P69720+P69721+P69722+P69723+Q9HC16)
Assay: HIV-1 Vif–A3G interaction blockers – biochemical, TR-FRET, GST-Vif 1-94, biotin-A3G peptide, dose response retest, primary screen (AID 1117319);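 also: Vif residues 1-94 fused to GST binding biotinylated APOBEC3G peptide 110-148; 0% = full assay without inhibitor and 100% = GST in place of GST-Vif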
Details: TR-FRET GST-Vif / biotin-A3G peptide binding; stronger effect = higher value

inhibition, inactive:
COc1cccc(NC(=O)CN(C)C(=O)c2ccc(COc3ccccc3)o2)c1 10.4%
O=C(CSc1ccc(-c2ccccc2)nn1)N1CCOCC1 8.48%
COc1cc(/C=C2/SC(=NCc3ccccc3)N(Cc3ccccc3)C2=O)ccc1O -3.52%
Cc1c(C(=O)N2CCN(c3ccc(F)cc3)CC2)sc2nc(-c3ccccc3)cn12 -5.76%
COc1ccccc1N1CCN(C(=O)c2sc3nc(-c4ccccc4)cn3c2C)CC1 -3.37%
COc1cccc(/C=N/NC(=O)C(=O)NCc2ccco2)c1O -4.26%
CN(C)CCN=Cc1c(O)n(Cc2ccc3c(c2)OCO3)c(=O)c2ccccc12 -11.8%
CC(Sc1nc2sc3c(c2c(=O)n1-c1ccccc1)CCCC3)C(=O)O (stereo not given) 17%
C=CCSc1nc2sc3c(c2c(=O)n1CC)CCC3 6.31%
CCn1c(SCC(N)=O)nc2sc3c(c2c1=O)CCCC3 -2.97%
CCn1c(SCC(=O)O)nc2sc3c(c2c1=O)CCC3 32.7%
CC1(C)CC(=O)C=C(c2n[nH]nc2C2CC2)C1 4.55%
CCN(Cc1ccccc1)C(=O)c1cc(S(=O)(=O)N2CCOCC2)ccc1N1CCCC1 3.77%
Cc1cc(Nc2ccc(Br)cc2)nc(-c2ccccc2O)n1 -1.59%
CC(=NCc1cccc(Cl)c1)c1nc(-c2ccco2)oc1O 8.49%
O=C(c1cccc(F)c1)N1CCCC(C(=O)N2CCCC2)C1 (stereo not given) -3.84%
O=C(Nc1ccc(Oc2ccccc2)cc1)c1ccc(Cn2c(=O)[nH]c3ccsc3c2=O)cc1 -6.11%
Cc1cccc(C)c1NC(=O)CSc1nnc(-c2ccco2)n1N -0.27%
Cc1ccccc1NC(=O)CSc1n[nH]c(-c2ccco2)n1 9.51%
Cc1ccccc1NC(=O)CSc1nnc(-c2ccco2)n1N -10.3%
Cc1cccc(NC(=O)CSc2nnc(CNC(=O)c3ccco3)n2C)c1C -5.41%
Cc1cccc(C)c1NC(=O)CSc1nc(-c2ccco2)cc(C(F)(F)F)n1 -1.99%
Cc1cccc(NC(=O)CSc2nnc(-c3ccco3)o2)c1C -1.43%
CN(C)c1ccc(C(CNS(=O)(=O)c2cccc([N+](=O)[O-])c2)N2CCOCC2)cc1 (stereo not given) -0.61%
COc1ccc(CN(CC(=O)NCc2ccc(F)cc2)C(=O)c2ccco2)cc1 -3.39%
O=C(CSc1nnc(-c2cnccn2)n1Cc1ccco1)c1ccc2ccccc2c1 4.99%
CCn1cc(C(=O)NCc2ccc3c(c2)OCO3)c(=O)c2cc(S(=O)(=O)N3CCOCC3)ccc21 -9.22% and 8.82%
CCOc1ccc(C=NN2CCCCCC2)cc1OCC -8.05%
CCCCC12CN3CC(C)(CN(C1)C31C(=O)N(C)c3ccc(C)cc31)C2=O (stereo not given) 3.69%
N#Cc1cccnc1Nc1ccc(Cl)cc1 8.98%
CN(C(=O)COC(=O)c1ccc(Cl)cc1N)C1CCS(=O)(=O)C1 (stereo not given) -4.2%
OCCC1CN(Cc2ccccc2-c2ccco2)CCN1Cc1ccccc1 (stereo not given) 15.2%
N#CC1=C2SCN(Cc3ccco3)CN2C(=O)CC1c1cccc2ccccc12 (stereo not given) 16%
COc1cc(C2CC(=O)N3CN(Cc4ccco4)CSC3=C2C#N)ccc1OCc1ccccc1 (stereo not given) 24.2%
O=C(CN(Cc1ccc(F)cc1)C(=O)CNS(=O)(=O)c1ccccc1)NCC1CCCO1 (stereo not given) 2.58%
O=C(OCCN1C(=O)c2ccccc2C1=O)c1cc(S(=O)(=O)N2CCOCC2)ccc1F -0.69%
CC1=C(C(=O)OC2CCCCC2)C(c2ccccc2Br)NC(=O)N1 (stereo not given) -6.38%
CNc1cccc2c1C(=O)c1ccccc1C2=O 7.57%
CNC(=S)Nc1ccccc1-c1ccccc1 -7.68%
CCCCOc1ccc(C(=O)NN2C(=O)NC3(CCCCC3)C2=O)cc1OC 2.72%
CC[C@@H](C(=O)n1nc(C)cc1C)[C@H](NS(=O)(=O)c1ccc(C)cc1)c1ccccc1 -0.92%
CCNC(=O)CSc1nnc(-c2cccc(S(=O)(=O)N3CCOCC3)c2)o1 4.88%
O=C(c1cc(COc2ccc(F)cc2Cl)on1)N1CCCC(c2ccccc2)C1 (stereo not given) 2.73%
Cn1c(=O)[nH]c(=O)c2c1nc(N1CCOCC1)n2CCSc1nc2ccccc2[nH]1 2.63%
CC1(C)Cc2nc3sc4c(=O)n(CC(=O)NCc5ccco5)cnc4c3cc2CO1 2.08%
CC1(C)Cc2nc3sc4c(SCC(=O)NCc5ccccc5)ncnc4c3cc2CO1 -70.1% and -107%
CC1(C)NC(=O)N(CNc2cc(Cl)ccc2Cl)C1=O 20.3%
CCCn1c(SCC(=O)NC)nnc1C(C)C 6.34%
N#Cc1cccc(NC(=O)Cc2ccsc2)c1 5.18%
N#CC1CN(C(c2ccccc2)c2ccccc2)C1 -4.6%
CCOc1ccc(NC(c2ccccc2)P(=O)(OC)OC)cc1 (stereo not given) 5.04%
CCOc1ccc(N(CC(=O)NC(C)CC)S(=O)(=O)c2c(C)noc2C)cc1 (stereo not given) -0.89%
CCOc1ccc(N(CC(=O)OC)S(=O)(=O)c2c(C)noc2C)cc1 -1.15%
COC(=O)C1CCN(C(=O)Nc2ccccc2)CC1 0.21%
COc1cccc(-c2cc(C(F)(F)F)n3nc(N)nc3n2)c1 32.2%
COc1cccc(-c2cc3nc4c(c(N5CCC6(CC5)OCCO6)n3n2)CCCC4)c1 -6.69%
COc1ccc(N2CCN(CCNC(=O)Nc3ccc(C)c(Cl)c3)CC2)cc1 0.91%
CCCN(CC(=O)Nc1cccc(S(N)(=O)=O)c1)CC(=O)Nc1ccc(F)c(F)c1F 9.36%
CN(Cc1cnc2nc(N)nc(N)c2n1)c1ccc(C(=O)NC(CCC(=O)O)C(=O)O)c2ccccc12 (stereo not given) 4.59%
CN(Cc1cnc2nc(N)nc(N)c2n1)c1ccc(C(=O)NC(CCC(=O)O)C(=O)O)cc1C(F)(F)F (stereo not given) 4.16%
